# Test results from PubChem BioAssay AID1159580 (chemical genetic matrix, 2015).
# The whole screen tested about 5,500 compounds, of which about 2,000 (36%) were called active. Not shown: some 18% with an inconclusive outcome. The list shows a part of the results. Values without a mark were called inactive. No stated cut-off is given here; in the data, active means normalized growth mostly below about 0.91 (no sharp cut-off); inconclusive means no clear call, values can overlap the other calls; inactive means mostly above about 0.92.
# Experiment: chemical genetic growth profiling, strain panel (AID 1159580);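 further: tested at 20 µM; growth read once vehicle control cultures reached saturation at 30 °C; 1 = growth at the plate median or of vehicle wells; lower values mean less growth of the strain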
# Conditions: growth OD
# [1] = S. cerevisiae deletion strains, locus YAL013W, strain DEP1, hits give low values
# [2] = S. cerevisiae deletion strains, locus YBR229C, strain ROT2, hits give low values
# [3] = S. cerevisiae deletion strains, locus YDL101C, strain DUN1, hits give low values
# [4] = S. cerevisiae deletion strains, locus YDL134C, strain PPH21, hits give low values
# [5] = S. cerevisiae deletion strains, locus YDR150W, strain NUM1, hits give low values
# [6] = S. cerevisiae deletion strains, locus YEL061C, strain CIN8, hits give low values
# [7] = S. cerevisiae deletion strains, locus YGR078C, strain PAC10, hits give low values
# [8] = S. cerevisiae deletion strains, locus YHR030C, strain SLT2, hits give low values
# [9] = S. cerevisiae deletion strains, locus YHR087W, strain rtc3, hits give low values
# [10] = S. cerevisiae deletion strains, locus YJR043C, strain POL32, hits give low values
# [11] = S. cerevisiae deletion strains, locus YJR075W, strain HOC1, hits give low values
# [12] = S. cerevisiae deletion strains, locus YLR039C, strain RIC1, hits give low values
# [13] = S. cerevisiae deletion strains, locus YLR058C, strain SHM2 (second series), hits give low values
# [14] = S. cerevisiae deletion strains, locus YLR085C, strain ARP6, hits give low values
# [15] = S. cerevisiae deletion strains, locus YLR262C, strain YPT6, hits give low values
# [16] = S. cerevisiae deletion strains, locus YML094W, strain GIM5, hits give low values
# [17] = S. cerevisiae deletion strains, locus YMR219W, strain ESC1, hits give low values
# [18] = S. cerevisiae deletion strains, locus YMR263W, strain SAP30, hits give low values
# [19] = S. cerevisiae deletion strains, locus YNL128W, strain TEP1, hits give low values
# [20] = S. cerevisiae deletion strains, locus YNL153C, strain GIM3, hits give low values
# [21] = S. cerevisiae deletion strains, locus YNL298W, strain CLA4 (second series), hits give low values
# [22] = S. cerevisiae deletion strains, locus YNL322C, strain KRE1, hits give low values
# [23] = S. cerevisiae deletion strains, locus YNR030W, strain Alg12, hits give low values
# [24] = S. cerevisiae deletion strains, locus YOL006C, strain TOP1, hits give low values
# [25] = S. cerevisiae deletion strains, locus YPL055C, strain LGE1, hits give low values
# [26] = S. cerevisiae deletion strains, locus YPR135W, strain CTF4, hits give low values
# [27] = S. cerevisiae deletion strains, locus YPL241C, strain CIN2, hits give low values
# [28] = S. cerevisiae strains, strain wild type, hits give low values
# [29] = S. cerevisiae deletion strains, locus YAL040C, strain CLN3, hits give low values
# [30] = S. cerevisiae deletion strains, locus YCL061C, strain MRC1 (second series), hits give low values
# [31] = S. cerevisiae deletion strains, locus YER002W, strain NOP16, hits give low values
# [32] = S. cerevisiae deletion strains, locus YMR307W, strain GAS1, hits give low values
# [33] = S. cerevisiae deletion strains, locus YNL175C, strain NOP13, hits give low values
# [34] = S. cerevisiae deletion strains, locus YNL197C, strain WHI3, hits give low values
# [35] = S. cerevisiae deletion strains, locus YNL224C, strain SQS1, hits give low values
# [36] = S. cerevisiae deletion strains, locus YOR083W, strain WHI5 (second series), hits give low values
compound,measurement,setting,value
COc1ccccc1C1CCN(C(=O)c2ccc(F)cc2)CC1,normalized growth,[1],0.981
same,normalized growth,[2],0.986
same,normalized growth,"S. cerevisiae deletion strains, locus YCL061C, strain MRC1, hits give low values",0.989
same,normalized growth,[3],0.994
same,normalized growth,[4],0.983
same,normalized growth,[5],0.988
same,normalized growth,[6],0.965
same,normalized growth,[7],0.982
same,normalized growth,[8],0.754
same,normalized growth,[9],1.01
same,normalized growth,[10],0.987
same,normalized growth,[11],1
same,normalized growth,[12],1.03
same,normalized growth,[13],0.981
same,normalized growth,[14],0.901
same,normalized growth,[15],1.01
same,normalized growth,[16],0.944
same,normalized growth,[17],0.976
same,normalized growth,[18],0.994
same,normalized growth,[19],0.986
same,normalized growth,[20],0.989
same,normalized growth,[21],0.982
same,normalized growth,[22],0.978
same,normalized growth,[23],0.967
same,normalized growth,[24],0.852
same,normalized growth,[25],0.926
same,normalized growth,[26],0.975
COc1ccccc1C1CCN(Cc2ccc3ccccc3c2)CC1,normalized growth,[1],0.981
same,normalized growth,[2],0.965
same,normalized growth,[3],0.973
same,normalized growth,[5],1
same,normalized growth,[6],0.915
same,normalized growth,[7],0.986
same,normalized growth,[8],0.529 (active)
same,normalized growth,[9],0.987
same,normalized growth,[10],1.01
same,normalized growth,[11],0.99
same,normalized growth,[12],0.98
same,normalized growth,[13],0.985
same,normalized growth,[14],0.91
same,normalized growth,[15],0.904
same,normalized growth,[16],0.885
same,normalized growth,[17],1
same,normalized growth,[18],1.01
same,normalized growth,[20],0.962
same,normalized growth,[21],0.888
same,normalized growth,[22],0.989
same,normalized growth,[23],0.963
same,normalized growth,[25],1.02
same,normalized growth,[27],0.911
same,normalized growth,[26],0.773
same,normalized growth,[28],0.885 (active)
COc1ccccc1N1CCN(CCCCNC(=O)c2ccc3ccccc3c2)CC1,normalized growth,[29],0.951
same,normalized growth,[30],0.988
same,normalized growth,"S. cerevisiae deletion strains, locus YDR363W, strain ESC2, hits give low values",1.03
same,normalized growth,[31],0.996
same,normalized growth,[7],0.981
same,normalized growth,[18],0.978
same,normalized growth,[32],0.995
same,normalized growth,[33],1.03
same,normalized growth,[34],1.01
same,normalized growth,[35],0.983
same,normalized growth,[36],1.06
same,normalized growth,[25],0.999
Nc1cc(Cl)c(NC2=NCCN2)c(Cl)c1,normalized growth,[29],0.982
same,normalized growth,[30],1
same,normalized growth,[31],1
same,normalized growth,"S. cerevisiae deletion strains, locus YGR229C, strain SMI1, hits give low values",1.01
same,normalized growth,[11],0.998
same,normalized growth,[19],1
same,normalized growth,[20],0.987
same,normalized growth,[33],1.02
same,normalized growth,[34],1
same,normalized growth,[35],1.02
same,normalized growth,[36],1.04
same,normalized growth,[27],1
CNC(=S)NN=C(N)c1ccccn1,normalized growth,[1],1.02
same,normalized growth,[2],1.02
same,normalized growth,[3],0.972
same,normalized growth,[4],0.963
same,normalized growth,[5],1.04
same,normalized growth,[6],0.93
same,normalized growth,[7],1.01
same,normalized growth,[8],0.786
same,normalized growth,[9],1.05
same,normalized growth,"S. cerevisiae deletion strains, locus YJL187C, strain SWE1, hits give low values",1.01
same,normalized growth,[10],1.01
same,normalized growth,[11],1.01
same,normalized growth,"S. cerevisiae deletion strains, locus YKL190W, strain CNB1, hits give low values",0.521 (active)
same,normalized growth,[12],0.519 (active)
same,normalized growth,[13],1.01
same,normalized growth,[14],0.484 (active)
same,normalized growth,[15],0.698 (active)
same,normalized growth,[16],0.831 (active)
same,normalized growth,[17],1.01
same,normalized growth,[18],1.01
same,normalized growth,[32],0.525 (active)
same,normalized growth,[20],0.989
same,normalized growth,[21],0.75 (active)
same,normalized growth,[22],1.04
same,normalized growth,[23],0.669 (active)
same,normalized growth,[24],0.167 (active)
same,normalized growth,[25],1.03
same,normalized growth,[27],0.682 (active)
same,normalized growth,[26],0.7
same,normalized growth,[28],0.64 (active)
